For five compounds, outcome and AC50 results are on record in PubChem BioAssay (EPA / NIEHS).

Each structure is given as a SMILES string. Several values for one entry are separate records, joined by “and”; a condition that tells them apart may be missing. Equal values may be shown once. Results filed as inconclusive are left out. Activity calls are given as the source filed them. The calls were made as follows, unless noted: active = hit-call score of the fitted dose curve at least 0.9, where 1 is the maximum; inactive = score below 0.9.

Assay [1] can be described thus: ATG_NFI_CIS: Attagene CIS-FACTORIAL HepG2 Assay for human Nuclear Factor I (NFI) (AID 2282989). To be noted: HepG2 cis-regulatory reporter, NFI response element transcription; actives raise or lower the signal. In a few lines: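 Read-out: reporter mRNA via RT-PCR plus capillary electrophoresis with fluorescence detection. Transiently transfected HepG2 (endogenous TF activity on cis promoters), 24 h compound exposure; gain or loss of signal fitted against DMSO.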

Assay [2] addresses Myc proto-oncogene protein (Homo sapiens) (UniProt P01106). The assay is described as follows: ATG_Myc_CIS: Attagene CIS-FACTORIAL HepG2 Assay for human Myelocytomatosis (Myc) Proto-Oncogene Transcription Factor (AID 2282990). Conditions: HepG2, Attagene cis-reporter transcription factor activity; actives raise or lower the signal. In a few lines: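 After 24 h chemical treatment of HepG2 cells carrying multiplexed cis-regulated reporter constructs, reporter transcripts quantified by RT-PCR and capillary electrophoresis of fluorescent fragments. Gain or loss fitted against DMSO baseline.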

Assay [3] can be described thus: ATG_NRF2_ARE_CIS: Attagene CIS-FACTORIAL HepG2 Assay for human Nuclear Factor Erythroid 2 Related Factor 2 (NFR2) response to Antioxidant Response Elements (ARE) (AID 2282992).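 As to AC50: reporter mRNA level measured by RT-PCR and capillary electrophoresis fluorescence.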 Conditions: HepG2 Attagene ARE/NRF2 reporter, transcription factor activity; actives raise or lower the signal. The method in brief:
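Fluorescence intensity of reporter-specific cDNA fragments, separated by capillary electrophoresis, reflects mRNA induction in transfected HepG2 cells at 24 h. Activity is fitted bidirectionally, DMSO serving as baseline.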

A short description of assay [4]: ATG_Oct_MLP_CIS: Attagene CIS-FACTORIAL HepG2 Assay for human Octamer-Binding Transcription Factor (Oct) (AID 2282993). To be noted: HepG2 Attagene cis-factorial Oct reporter, mRNA; actives raise or lower the signal. The method in brief:
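Read-out: reporter mRNA via RT-PCR plus capillary electrophoresis of 6-FAM-labelled fragments. Transiently transfected HepG2, 24 h exposure, endogenous TF activity on cis elements. Gain or loss of signal fitted relative to DMSO.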

Assay [5] concerns the target Cellular tumor antigen p53 (Homo sapiens) (UniProt P04637). Briefly: ATG_p53_CIS: Attagene CIS-FACTORIAL HepG2 Assay for human p53 Transcription Factor (AID 2282994). To be noted: HepG2 p53 cis-element reporter, Attagene mRNA; actives raise or lower the signal. The method in brief: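 Transiently transfected HepG2 (multiple cis reporter transcription units); exposure 24 h; reporter RNA via RT-PCR, 6-FAM extension, 2 h HpaI digest at 37 C, CE detection; DMSO baseline.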

The nature of assay [6]: BSK_3C_uPAR: BioMAP Diversity Plus: 3C Assay for Urokinase-type plasminogen activator receptor (uPAR) Biomarker Activity (AID 2282998). To be noted: BioMAP 3C HUVEC, uPAR biomarker ELISA; actives raise or lower the signal. The method in brief:
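HUVEC primary cells; 24 h post-dose; uPAR by ELISA; gain or loss of signal fitted bidirectionally vs DMSO baseline.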
(ELISA stands for enzyme-linked immunosorbent assay.)

A short description of assay [7]: BSK_3C_VCAM1: BioMAP Diversity Plus: 3C Assay for Vascular cell adhesion molecule 1 (VCAM1) Biomarker Activity (AID 2282999). To be noted: BioMAP 3C HUVEC, VCAM1 ELISA, cytokine-stimulated; actives raise or lower the signal. The method in brief:
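Activity fitted in both directions relative to DMSO, with ELISA measurement of the surface marker on primary HUVEC (3C) at 24 h post-treatment; parallel SRB staining (0.1% SRB, TCA-fixed, 560 nm) flagged overt cytotoxicity.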

The nature of assay [8]: BSK_4H_Eotaxin3: BioMAP Diversity Plus: 4H Assay for Eotaxin 3 Biomarker Activity (AID 2283000).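 As to outcome: CCL26 protein level quantified by ELISA in parallel with SRB cytotoxicity check.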 Conditions: primary human endothelial cells (HUVEC); actives raise or lower the signal. In a few lines: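 Human umbilical vein endothelial cells (BSK_4H system) dosed with test chemical; Eotaxin-3 (CCL26) measured by ELISA 24 h after dosing. Bidirectional curve fitting relative to DMSO negative control as baseline.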

Read-out in assay [9]: Intercellular Adhesion Molecule 1 (ICAM1), ICAM1 (gene 3383)
The assay is described as follows: BSK_3C_ICAM1: BioMAP Diversity Plus: 3C Assay for Intercellular Adhesion Molecule 1 (ICAM1) Biomarker Activity (AID 2283003). Conditions: primary human endothelial cells (HUVEC); actives raise or lower the signal. The method in brief:
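ELISA readout of ICAM1 in human umbilical vein endothelial cells in the 3C system, taken 24 h post-dose. Gain or loss of signal versus DMSO was fitted in both directions, with SRB total-protein staining run in parallel.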

In assay [10] the target is human Retinoic Acid Receptor beta (RARb), RARB (gene 5915) (UniProt P10826). Briefly: ATG_RARb_TRANS: Attagene TRANS-FACTORIAL HepG2 Assay for human Retinoic Acid Receptor beta (AID 2283004; active = hit-call score of the fitted dose curve at least 0.9, where 1 is the maximum). The method in brief: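 Induction of reporter mRNA from a chimeric RARb-Gal4 construct was measured by RT-PCR, FAM labelling, HpaI digestion and capillary electrophoresis. Measurements followed 24 h compound treatment of transiently transfected human HepG2 liver cells, with DMSO as baseline.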

Assay [11] has as its target Retinoic acid receptor alpha (Homo sapiens) (UniProt P10276). Briefly: ATG_RARa_TRANS: Attagene TRANS-FACTORIAL HepG2 Assay for human Retinoic Acid Receptor alpha (RARa) (AID 2283005; active = hit-call score of the fitted dose curve at least 0.9, where 1 is the maximum;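 as to AC50: potency for increased reporter signal meaning RARa activation over DMSO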). In a few lines:
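Reporter transcripts, measured by RT-PCR with fluorescent labeling and capillary electrophoresis after 24 h dosing, reflect activity of an exogenous human RARa–GAL4 fusion in transiently transfected HepG2. Fitted for increase relative to DMSO.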

Assay [12] is described as follows: BSK_3C_Proliferation: Cell Proliferation Assessment in the BioMAP Diversity Plus: 3C Assay (AID 2283006).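 As to AC50: potency may reflect either rise or fall in cell number versus DMSO.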 To be noted: primary human endothelial cells (HUVEC). The method in brief:
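Proliferation as total protein: sulforhodamine B (0.1%) stain of TCA-fixed subconfluent human umbilical vein endothelial cells, absorbance 560 nm, 48 h after dosing. Activity fitted in both directions against DMSO baseline.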

The target of assay [13] is Peroxisome proliferator-activated receptor gamma (Homo sapiens) (UniProt P37231). The assay is described as follows: ATG_PPARg_TRANS: Attagene TRANS-FACTORIAL HepG2 Assay for human Peroxisome Proliferator-activated Receptor-gamma (PPARg) (AID 2283007; active = hit-call score of the fitted dose curve at least 0.9, where 1 is the maximum). The method in brief: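 Human hepatoma HepG2, transient MRTU transfection, 24 h treatment. mRNA reporter signal by RT-PCR plus capillary electrophoresis, fluorescence detection; fitted for increase over DMSO negative control.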

The target in assay [14] is Nuclear receptor subfamily 1 group I member 2 (Homo sapiens) (UniProt O75469). Briefly: ATG_PXR_TRANS: Attagene TRANS-FACTORIAL HepG2 Assay for human Pregnane X Receptor (PXR) (AID 2283008; active = hit-call score of the fitted dose curve at least 0.9, where 1 is the maximum). In a few lines: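 Transient HepG2 transfectants carrying multiplexed reporter transcription units; PXR activity read through a Gal4 chimera. 24 h exposure. RT-PCR/CE fluorescence; upward curve fit referenced to DMSO.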

Assay [15] concerns the target human Retinoic Acid Receptor gamma (RARg), RARG (gene 5916) (UniProt P13631). The assay is described as follows: ATG_RARg_TRANS: Attagene TRANS-FACTORIAL HepG2 Assay for human Retinoic Acid Receptor gamma (RARg) (AID 2283009; active = hit-call score of the fitted dose curve at least 0.9, where 1 is the maximum;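 as to AC50: AC50 is for reporter induction above DMSO meaning RARg activation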). In a few lines: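 Transactivation of exogenous RARg-Gal4 fusion measured as reporter transcript induction after 24 h in transfected HepG2 cells. RNA reverse-transcribed, amplified, fluorescently labeled and resolved by capillary electrophoresis; increase relative to DMSO.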

Assay [16] deals with human RAR-related Orphan Receptor gamma (RORg), RORC (gene 6097) (UniProt P51449). The assay is described as follows: ATG_RORg_TRANS: Attagene TRANS-FACTORIAL HepG2 Assay for human RAR-related Orphan Receptor gamma (RORg) (AID 2283011; active = hit-call score of the fitted dose curve at least 0.9, where 1 is the maximum). In a few lines: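 Reporter transcripts from a transfected RORg-GAL4 chimera in HepG2 cells were quantified 24 h after dosing by RT-PCR, 6-FAM labelling, HpaI digestion and capillary electrophoresis; increases over DMSO baseline were fitted.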

For assay [17], the target named is human Peroxisome Proliferator-activated Receptor alpha (PPARa), PPARA (gene 5465) (UniProt Q07869). Briefly: ATG_PPARa_TRANS: Attagene TRANS-FACTORIAL HepG2 Assay for human Peroxisome Proliferator-activated Receptor alpha (PPARa) (AID 2283001; active = hit-call score of the fitted dose curve at least 0.9, where 1 is the maximum;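 as to AC50: potency for gain of reporter signal over DMSO so agonist or activator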). In a few lines:
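Reporter transcripts quantified by RT-PCR plus capillary electrophoresis after 24 h treatment, fitted upward relative to DMSO. Cells: human HepG2 transiently carrying multiple GAL4-UAS reporter units driven by NR-Gal4 chimeras.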

The target of assay [18] is human Peroxisome Proliferator-activated Receptor delta (PPARd), PPARD (gene 5467) (UniProt Q03181). Briefly: ATG_PPARd_TRANS: Attagene TRANS-FACTORIAL HepG2 Assay for human Peroxisome Proliferator-activated Receptor delta (PPARd) (AID 2283002; active = hit-call score of the fitted dose curve at least 0.9, where 1 is the maximum). The method in brief: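 Read-out is induced reporter mRNA, quantified by RT-PCR with fluorescent labelling and capillary electrophoresis after 24 h dosing. Cells are HepG2 transiently carrying multiple GAL4-UAS reporter units driven by exogenous NR-GAL4 chimeras; DMSO serves as baseline.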

Assay [19] addresses human RAR-related Orphan Receptor beta (RORb), RORB (gene 6096) (UniProt Q92753). The assay is described as follows: ATG_RORb_TRANS: Attagene TRANS-FACTORIAL HepG2 Assay for human RAR-related Orphan Receptor beta (RORb) (AID 2283010; active = hit-call score of the fitted dose curve at least 0.9, where 1 is the maximum). The method in brief:
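Read-out is reporter mRNA induction, quantified by RT-PCR with fluorescent capillary electrophoresis, 24 h post-dose in transiently transfected HepG2 expressing exogenous NR-Gal4 chimera. Activity fitted upward versus DMSO.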

A short description of assay [20]: ATG_NF_kB_CIS: Attagene CIS-FACTORIAL HepG2 Assay for human Nuclear Factor Kappa B (NF-kB) (AID 2282991). Conditions: HepG2 Attagene cis-factorial NF-kB reporter mRNA; actives raise or lower the signal. The method in brief: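 Multiplexed cis-reporter assay in transiently transfected HepG2. 24 h treatment; RNA isolated, RT-PCR, labelled fragments resolved by CE. DMSO baseline.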

A word on the AC50: it is the midpoint of the concentration-response curve, whichever way the signal moves.

Chain of Cellular tumor antigen p53 (Homo sapiens) (P04637 whole entry, looked up): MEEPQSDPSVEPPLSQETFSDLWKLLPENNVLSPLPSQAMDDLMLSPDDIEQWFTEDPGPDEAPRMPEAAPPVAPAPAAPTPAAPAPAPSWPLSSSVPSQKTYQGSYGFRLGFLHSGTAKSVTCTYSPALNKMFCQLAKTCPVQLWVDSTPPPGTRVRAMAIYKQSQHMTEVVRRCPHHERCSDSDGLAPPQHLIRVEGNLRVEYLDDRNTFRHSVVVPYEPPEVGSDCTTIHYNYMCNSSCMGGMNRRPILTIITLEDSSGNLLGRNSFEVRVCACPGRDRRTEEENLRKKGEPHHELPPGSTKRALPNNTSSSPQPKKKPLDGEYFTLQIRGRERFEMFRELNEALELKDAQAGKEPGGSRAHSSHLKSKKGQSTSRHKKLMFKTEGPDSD
Chain of human Retinoic Acid Receptor beta (RARb), RARB (gene 5915) (P10826 whole entry, looked up, the tested form may be a part): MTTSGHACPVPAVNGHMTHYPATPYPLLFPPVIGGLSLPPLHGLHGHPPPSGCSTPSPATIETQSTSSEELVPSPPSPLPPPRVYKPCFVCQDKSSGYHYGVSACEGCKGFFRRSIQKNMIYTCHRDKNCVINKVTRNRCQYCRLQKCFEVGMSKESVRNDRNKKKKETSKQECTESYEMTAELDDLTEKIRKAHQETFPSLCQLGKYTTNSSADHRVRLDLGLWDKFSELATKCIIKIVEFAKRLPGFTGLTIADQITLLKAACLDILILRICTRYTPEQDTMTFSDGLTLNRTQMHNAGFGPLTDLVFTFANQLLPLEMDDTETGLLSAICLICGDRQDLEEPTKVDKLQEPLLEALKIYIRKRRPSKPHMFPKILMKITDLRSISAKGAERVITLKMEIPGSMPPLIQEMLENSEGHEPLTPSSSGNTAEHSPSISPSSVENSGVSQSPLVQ
Chain of human Peroxisome Proliferator-activated Receptor alpha (PPARa), PPARA (gene 5465) (Q07869 whole entry, looked up, the tested form may be a part): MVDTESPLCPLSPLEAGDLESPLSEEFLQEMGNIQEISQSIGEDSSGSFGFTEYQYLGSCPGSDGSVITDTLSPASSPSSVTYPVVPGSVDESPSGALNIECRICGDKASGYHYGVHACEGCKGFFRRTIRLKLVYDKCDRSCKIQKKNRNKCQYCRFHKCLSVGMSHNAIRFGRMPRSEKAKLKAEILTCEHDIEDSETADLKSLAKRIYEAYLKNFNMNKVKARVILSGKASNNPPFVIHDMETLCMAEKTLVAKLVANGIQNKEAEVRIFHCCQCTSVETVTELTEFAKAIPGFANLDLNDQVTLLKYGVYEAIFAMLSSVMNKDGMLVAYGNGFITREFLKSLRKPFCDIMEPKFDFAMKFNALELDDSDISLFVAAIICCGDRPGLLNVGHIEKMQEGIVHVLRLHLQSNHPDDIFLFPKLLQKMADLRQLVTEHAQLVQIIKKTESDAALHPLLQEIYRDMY
Chain of human Retinoic Acid Receptor gamma (RARg), RARG (gene 5916) (P13631 whole entry, looked up, the tested form may be a part): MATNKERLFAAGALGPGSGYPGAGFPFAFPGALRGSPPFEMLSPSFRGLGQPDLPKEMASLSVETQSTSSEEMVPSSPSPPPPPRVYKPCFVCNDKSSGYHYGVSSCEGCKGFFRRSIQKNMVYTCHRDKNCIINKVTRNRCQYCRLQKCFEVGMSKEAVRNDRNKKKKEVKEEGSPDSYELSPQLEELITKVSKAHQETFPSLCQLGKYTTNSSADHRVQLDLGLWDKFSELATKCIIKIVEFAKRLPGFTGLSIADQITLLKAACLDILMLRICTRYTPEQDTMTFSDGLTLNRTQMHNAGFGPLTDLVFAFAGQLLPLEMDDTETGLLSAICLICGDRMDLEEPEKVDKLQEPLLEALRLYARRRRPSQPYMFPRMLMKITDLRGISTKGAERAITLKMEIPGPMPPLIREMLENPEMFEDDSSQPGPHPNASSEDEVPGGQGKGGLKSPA
Chain of Nuclear receptor subfamily 1 group I member 2 (Homo sapiens) (O75469 whole entry, looked up, the tested form may be a part): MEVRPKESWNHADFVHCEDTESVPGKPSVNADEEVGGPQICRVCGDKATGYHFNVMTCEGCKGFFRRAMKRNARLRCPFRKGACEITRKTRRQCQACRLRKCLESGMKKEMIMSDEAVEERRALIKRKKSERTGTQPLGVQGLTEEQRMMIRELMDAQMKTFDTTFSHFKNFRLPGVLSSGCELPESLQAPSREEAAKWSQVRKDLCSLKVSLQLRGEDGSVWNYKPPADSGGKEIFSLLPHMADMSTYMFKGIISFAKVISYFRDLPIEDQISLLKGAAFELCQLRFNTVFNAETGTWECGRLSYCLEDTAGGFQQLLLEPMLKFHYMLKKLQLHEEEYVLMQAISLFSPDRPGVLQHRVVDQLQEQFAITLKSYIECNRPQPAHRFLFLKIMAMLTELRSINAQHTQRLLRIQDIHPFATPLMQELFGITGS
Chain of Myc proto-oncogene protein (Homo sapiens) (P01106 whole entry, looked up, the tested form may be a part): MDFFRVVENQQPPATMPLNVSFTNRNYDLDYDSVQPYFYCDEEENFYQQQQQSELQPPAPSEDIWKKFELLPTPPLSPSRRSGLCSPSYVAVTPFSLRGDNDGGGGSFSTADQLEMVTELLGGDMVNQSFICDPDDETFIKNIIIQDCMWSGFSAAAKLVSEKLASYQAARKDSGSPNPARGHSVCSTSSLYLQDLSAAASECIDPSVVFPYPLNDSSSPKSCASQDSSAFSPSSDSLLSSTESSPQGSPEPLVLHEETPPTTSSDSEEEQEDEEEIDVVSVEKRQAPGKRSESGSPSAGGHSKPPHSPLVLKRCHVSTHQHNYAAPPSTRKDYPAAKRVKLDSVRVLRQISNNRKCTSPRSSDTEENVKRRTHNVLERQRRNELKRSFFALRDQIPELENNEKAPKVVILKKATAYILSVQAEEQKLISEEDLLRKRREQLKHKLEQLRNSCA
Chain of Peroxisome proliferator-activated receptor gamma (Homo sapiens) (P37231 whole entry, looked up): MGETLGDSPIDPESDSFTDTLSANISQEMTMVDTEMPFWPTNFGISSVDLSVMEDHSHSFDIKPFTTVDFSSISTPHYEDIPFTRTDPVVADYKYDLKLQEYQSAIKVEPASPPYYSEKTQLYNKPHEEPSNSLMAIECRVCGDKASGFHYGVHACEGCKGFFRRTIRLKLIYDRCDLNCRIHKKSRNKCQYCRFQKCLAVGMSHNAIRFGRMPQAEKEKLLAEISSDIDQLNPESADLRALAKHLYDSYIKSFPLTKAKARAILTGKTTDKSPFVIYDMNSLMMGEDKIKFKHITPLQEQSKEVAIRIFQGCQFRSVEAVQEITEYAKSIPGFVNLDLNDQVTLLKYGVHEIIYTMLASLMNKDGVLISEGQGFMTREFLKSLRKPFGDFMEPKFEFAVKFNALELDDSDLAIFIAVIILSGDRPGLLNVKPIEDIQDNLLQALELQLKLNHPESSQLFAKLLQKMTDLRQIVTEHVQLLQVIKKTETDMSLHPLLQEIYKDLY
Chain of human RAR-related Orphan Receptor gamma (RORg), RORC (gene 6097) (P51449 whole entry, looked up, the tested form may be a part): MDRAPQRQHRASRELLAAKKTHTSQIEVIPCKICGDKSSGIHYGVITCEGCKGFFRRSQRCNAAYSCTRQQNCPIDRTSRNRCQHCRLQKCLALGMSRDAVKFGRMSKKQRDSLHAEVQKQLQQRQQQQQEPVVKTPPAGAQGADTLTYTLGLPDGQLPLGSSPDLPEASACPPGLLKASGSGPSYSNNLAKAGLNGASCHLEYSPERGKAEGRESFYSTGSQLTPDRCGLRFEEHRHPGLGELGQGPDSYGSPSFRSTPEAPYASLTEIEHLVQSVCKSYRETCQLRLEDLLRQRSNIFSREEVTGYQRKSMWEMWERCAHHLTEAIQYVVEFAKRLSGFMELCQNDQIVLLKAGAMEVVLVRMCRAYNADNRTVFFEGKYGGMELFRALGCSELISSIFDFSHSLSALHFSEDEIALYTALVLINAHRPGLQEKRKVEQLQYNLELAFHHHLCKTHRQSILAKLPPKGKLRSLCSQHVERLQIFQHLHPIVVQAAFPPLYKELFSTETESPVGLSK
Chain of human RAR-related Orphan Receptor beta (RORb), RORB (gene 6096) (Q92753 whole entry, looked up, the tested form may be a part): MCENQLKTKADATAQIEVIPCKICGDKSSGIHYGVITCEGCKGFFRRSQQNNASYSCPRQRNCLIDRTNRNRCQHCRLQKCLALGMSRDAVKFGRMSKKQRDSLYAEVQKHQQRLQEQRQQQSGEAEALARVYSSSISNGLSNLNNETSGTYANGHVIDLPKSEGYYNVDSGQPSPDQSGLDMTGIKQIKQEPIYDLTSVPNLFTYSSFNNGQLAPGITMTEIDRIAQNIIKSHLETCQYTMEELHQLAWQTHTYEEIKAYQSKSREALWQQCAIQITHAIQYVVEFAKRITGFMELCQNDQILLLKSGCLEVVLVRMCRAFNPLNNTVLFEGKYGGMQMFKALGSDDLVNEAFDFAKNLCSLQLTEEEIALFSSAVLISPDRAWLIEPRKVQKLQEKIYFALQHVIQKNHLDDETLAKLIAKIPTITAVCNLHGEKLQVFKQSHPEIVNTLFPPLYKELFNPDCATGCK
Chain of Retinoic acid receptor alpha (Homo sapiens) (P10276 whole entry, looked up, the tested form may be a part): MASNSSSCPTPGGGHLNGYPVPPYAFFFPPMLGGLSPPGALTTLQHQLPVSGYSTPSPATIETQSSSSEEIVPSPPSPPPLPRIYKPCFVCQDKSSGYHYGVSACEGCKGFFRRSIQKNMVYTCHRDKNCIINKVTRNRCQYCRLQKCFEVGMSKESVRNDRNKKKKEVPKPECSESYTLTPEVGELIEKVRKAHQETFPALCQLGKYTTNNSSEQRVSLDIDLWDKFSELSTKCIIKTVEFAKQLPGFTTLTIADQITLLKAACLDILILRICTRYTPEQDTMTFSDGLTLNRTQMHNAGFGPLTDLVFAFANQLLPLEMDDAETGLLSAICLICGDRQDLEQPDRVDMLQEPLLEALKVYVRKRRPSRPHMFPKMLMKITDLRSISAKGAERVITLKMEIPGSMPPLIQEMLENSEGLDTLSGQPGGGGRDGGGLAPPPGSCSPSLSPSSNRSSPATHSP

With `CCOc1nc(F)cc2nc(S(=O)(=O)Nc3c(Cl)cccc3C(=O)OC)nn12`, the outcome in assay [1], in assay [2], in assay [4], in assay [5], in [6] and in assay [7] was inactive. Also, the outcome in assay [8], in assay [9], in [10], in [11], in assay [12] and in [15] was inactive. Further, in assay [16], the compound was called inactive. The AC50 was 27 µM (active) in [3], 46.2 µM (active) in assay [13] and 7.06 µM (active) in assay [14].
On to `Cc1ccc(C(C)c2ccc(C)c(C)c2)cc1C`, for which the outcome in [1], in [2], in assay [17], in assay [18], in assay [10] and in assay [19] was inactive. For the same compound, the AC50 in assay [3] was 37.5 µM (active); in [4], 147 µM (active); in assay [5], 41.9 µM (active); in assay [14] it was 2.91 µM (active).
Consider `c1ccc2c(c1)ccc1cc3c(ccc4ccccc43)cc12`, for which the call in assay [1], in [2], in assay [4], in assay [5], in assay [6] and in [7] was inactive. Also, the compound was classed as inactive in assay [17], in assay [9], in [12], in assay [14], in assay [15] and in assay [19]. For the same compound, the call in assay [16] was inactive. Besides, the AC50 in [3] was 0.12 µM (active); in [8], 15 nM (active) and 37.3 nM (active).
As for `CCCCCCCCCCCCCCCC[N+](C)(C)CC`, the result in assay [1], in assay [3], in assay [4], in assay [10] and in assay [14] was inactive. The AC50 in [2] was 8.97 µM (active); in assay [5], 11.8 µM (active); in [6], 0.65 µM (active); in assay [7], 3.17 µM (active); in [8], 2.24 µM (active); in [17] it was 13.3 µM (active). The AC50 is 3.44 µM (active) in assay [9]; 17.8 µM (active) in [11]; 0.636 µM (active) in [12]; 15.6 µM (active) in assay [13]; 19.6 µM (active) in [15].
Turning to `COc1ccc(-c2coc3cc(O)ccc3c2=O)cc1`, the call in [1], in assay [2], in [20], in [4], in assay [5] and in assay [14] was inactive.
